Common to all, as to assay: DAPPL (digital affinity profiling via proximity ligation, sequencing); 10 mM Tris-HCl pH 7.5, 50 mM NaCl, 1 mM DTT, 4% glycerol, room temperature, 30 min; GST-TFs on glutathione beads, 16-mer random dsDNA library, 0.1% formaldehyde crosslink after washing; high values mean tight binding
One assay deals with T1, FEV (Homo sapiens, UniProt Q99581 1-238).
T1 sequence: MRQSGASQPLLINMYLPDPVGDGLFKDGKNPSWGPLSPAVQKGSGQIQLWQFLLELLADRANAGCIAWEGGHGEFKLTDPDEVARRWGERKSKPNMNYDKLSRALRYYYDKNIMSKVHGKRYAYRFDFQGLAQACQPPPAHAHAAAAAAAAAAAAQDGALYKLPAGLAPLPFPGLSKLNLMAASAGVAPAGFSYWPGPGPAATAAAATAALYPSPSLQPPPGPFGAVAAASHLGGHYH
The settings on record: protein: recombinant; tags: N-terminal GST; dsDNA, one strand shown. The method, boiled down:
(§1)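 Pools were built from human transcription factors expressed in yeast as GST fusions, captured on glutathione beads and DNA-barcoded, along with a tag-only sample. Incubation with 200 nmole of a 16-mer random double-stranded DNA library lasted 30 min at room temperature in Tris/NaCl/DTT/glycerol buffer, and was followed by washing, 0.1% formaldehyde crosslinking, proximity ligation, PCR amplification and Illumina NextSeq500 sequencing. Binding signal is the quotient of each hexamer's read frequency for a factor and its frequency for the tag-only sample.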

A further assay addresses ETV5 (Homo sapiens, UniProt P41161 1-510). The settings on record: protein: recombinant; tags: N-terminal GST; dsDNA, one strand shown. In outline: as §1
The next assay deals with HSF1 (Homo sapiens, UniProt Q00613 1-529). To be noted: protein: recombinant; tags: N-terminal GST; chain copies: 3; dsDNA, one strand shown. In outline: as §1
The next assay has as its target T2, SPIC (Homo sapiens, UniProt Q8N5J4 1-248).
T2 sequence: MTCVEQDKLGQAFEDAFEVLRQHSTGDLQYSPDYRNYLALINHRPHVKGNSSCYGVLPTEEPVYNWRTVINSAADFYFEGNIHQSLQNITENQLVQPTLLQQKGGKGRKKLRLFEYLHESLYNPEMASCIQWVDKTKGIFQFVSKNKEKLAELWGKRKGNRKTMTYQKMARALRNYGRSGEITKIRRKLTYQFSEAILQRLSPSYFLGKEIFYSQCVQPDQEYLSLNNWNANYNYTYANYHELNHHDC
The settings on record: protein: recombinant; tags: N-terminal GST; dsDNA, one strand shown. In outline:
as §1

A further assay deals with ELF4 (Homo sapiens, UniProt Q99607 1-663). To be noted: protein: recombinant; tags: N-terminal GST; dsDNA, one strand shown. The method, boiled down: as §1
The target in a further assay is T3, ELK4 (Homo sapiens, UniProt P28324-2 1-405).
T3 sequence: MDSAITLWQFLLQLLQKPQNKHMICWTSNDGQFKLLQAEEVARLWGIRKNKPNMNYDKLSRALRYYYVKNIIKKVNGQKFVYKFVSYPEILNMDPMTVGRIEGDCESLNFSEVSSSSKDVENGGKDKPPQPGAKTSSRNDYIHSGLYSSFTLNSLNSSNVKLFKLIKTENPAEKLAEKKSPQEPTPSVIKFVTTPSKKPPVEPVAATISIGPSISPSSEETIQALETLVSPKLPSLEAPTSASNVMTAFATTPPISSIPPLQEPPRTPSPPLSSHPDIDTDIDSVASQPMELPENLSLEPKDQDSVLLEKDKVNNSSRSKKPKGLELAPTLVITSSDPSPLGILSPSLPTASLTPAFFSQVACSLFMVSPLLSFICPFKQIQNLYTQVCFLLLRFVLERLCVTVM
To be noted: protein: recombinant; tags: N-terminal GST; dsDNA, one strand shown. In outline:
as §1

A further assay deals with T4, ETV2 (Homo sapiens, UniProt O00321 1-342).
T4 sequence: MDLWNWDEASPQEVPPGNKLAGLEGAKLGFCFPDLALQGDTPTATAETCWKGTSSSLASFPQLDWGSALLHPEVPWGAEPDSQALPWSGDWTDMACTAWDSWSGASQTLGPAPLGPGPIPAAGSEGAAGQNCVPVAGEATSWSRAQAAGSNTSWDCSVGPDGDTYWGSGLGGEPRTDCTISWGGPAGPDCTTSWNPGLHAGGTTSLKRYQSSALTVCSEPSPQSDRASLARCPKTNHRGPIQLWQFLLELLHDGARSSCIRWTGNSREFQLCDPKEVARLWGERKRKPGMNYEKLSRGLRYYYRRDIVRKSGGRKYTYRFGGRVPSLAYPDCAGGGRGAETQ
To be noted: protein: recombinant; tags: N-terminal GST; dsDNA, one strand shown. In outline: as §1

In a further assay the target is T5, ELF3 (Homo sapiens, UniProt P78545 1-371).
T5 sequence: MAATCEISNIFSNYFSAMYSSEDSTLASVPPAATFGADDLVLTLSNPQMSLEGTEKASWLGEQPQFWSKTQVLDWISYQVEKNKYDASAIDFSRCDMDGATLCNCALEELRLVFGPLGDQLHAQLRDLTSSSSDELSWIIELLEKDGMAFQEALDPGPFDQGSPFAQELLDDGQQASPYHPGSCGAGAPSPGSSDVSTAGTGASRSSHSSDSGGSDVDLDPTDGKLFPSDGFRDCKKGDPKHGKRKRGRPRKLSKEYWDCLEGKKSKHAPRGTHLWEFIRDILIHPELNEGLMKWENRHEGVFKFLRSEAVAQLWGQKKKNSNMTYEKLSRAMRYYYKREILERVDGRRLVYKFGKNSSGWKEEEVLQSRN
The settings on record: protein: recombinant; tags: N-terminal GST; dsDNA, one strand shown. The method, boiled down:
as §1

A further assay deals with CRX (Homo sapiens, UniProt O43186 1-299). The settings on record: protein: recombinant; tags: N-terminal GST; dsDNA, one strand shown. In outline:
as §1

Another assay deals with ETV1 (Homo sapiens, UniProt P50549 1-477). To be noted: protein: recombinant; tags: N-terminal GST; dsDNA, one strand shown. In outline: as §1
The next assay has as its target T6, ERF (Homo sapiens, UniProt P50548 1-548).
T6 sequence: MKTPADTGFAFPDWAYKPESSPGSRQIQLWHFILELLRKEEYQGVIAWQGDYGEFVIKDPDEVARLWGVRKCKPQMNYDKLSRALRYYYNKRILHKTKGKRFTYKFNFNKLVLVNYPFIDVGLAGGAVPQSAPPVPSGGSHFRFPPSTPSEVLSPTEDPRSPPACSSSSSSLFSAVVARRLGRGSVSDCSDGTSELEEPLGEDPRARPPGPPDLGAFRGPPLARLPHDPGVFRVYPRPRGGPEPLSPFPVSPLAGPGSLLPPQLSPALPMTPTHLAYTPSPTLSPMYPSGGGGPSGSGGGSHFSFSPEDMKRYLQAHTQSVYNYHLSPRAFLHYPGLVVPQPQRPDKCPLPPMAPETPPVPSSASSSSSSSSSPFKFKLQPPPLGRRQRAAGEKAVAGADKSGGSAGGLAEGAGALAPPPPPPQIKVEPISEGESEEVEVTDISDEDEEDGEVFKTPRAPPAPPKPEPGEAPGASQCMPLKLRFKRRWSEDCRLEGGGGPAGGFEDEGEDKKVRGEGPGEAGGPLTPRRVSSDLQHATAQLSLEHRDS
The settings on record: protein: recombinant; tags: N-terminal GST; dsDNA, one strand shown. The method, boiled down: as §1

A further assay deals with T7, ETV3L (Homo sapiens, UniProt Q6ZN32 1-361).
T7 sequence: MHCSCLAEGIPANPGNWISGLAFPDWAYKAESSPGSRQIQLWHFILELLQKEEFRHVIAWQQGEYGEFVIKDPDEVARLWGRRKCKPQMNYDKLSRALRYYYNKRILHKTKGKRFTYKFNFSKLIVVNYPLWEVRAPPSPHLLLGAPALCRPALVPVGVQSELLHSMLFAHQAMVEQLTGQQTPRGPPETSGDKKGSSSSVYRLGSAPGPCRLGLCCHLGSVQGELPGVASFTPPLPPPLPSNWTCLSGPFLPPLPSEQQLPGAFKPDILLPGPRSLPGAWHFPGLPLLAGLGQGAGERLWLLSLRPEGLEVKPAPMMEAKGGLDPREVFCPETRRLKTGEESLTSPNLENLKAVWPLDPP
To be noted: protein: recombinant; tags: N-terminal GST; dsDNA, one strand shown. In outline: as §1

For the next assay, the target named is T8, ETS2 (Homo sapiens, UniProt P15036 1-469).
T8 sequence: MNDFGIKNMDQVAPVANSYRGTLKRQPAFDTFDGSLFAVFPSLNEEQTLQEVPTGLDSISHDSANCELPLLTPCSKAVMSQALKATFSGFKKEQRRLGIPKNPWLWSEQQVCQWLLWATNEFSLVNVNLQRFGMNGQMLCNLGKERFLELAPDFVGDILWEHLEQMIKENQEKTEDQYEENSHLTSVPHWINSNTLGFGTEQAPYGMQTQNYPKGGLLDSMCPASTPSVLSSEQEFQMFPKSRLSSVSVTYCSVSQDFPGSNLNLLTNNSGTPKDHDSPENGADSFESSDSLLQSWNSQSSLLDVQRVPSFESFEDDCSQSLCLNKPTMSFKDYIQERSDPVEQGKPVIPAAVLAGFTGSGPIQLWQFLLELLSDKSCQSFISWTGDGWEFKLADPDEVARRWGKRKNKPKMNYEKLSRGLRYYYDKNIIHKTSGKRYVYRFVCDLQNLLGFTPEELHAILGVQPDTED
The settings on record: protein: recombinant; tags: N-terminal GST; dsDNA, one strand shown. In outline:
as §1

The next assay deals with T9, SPDEF (Homo sapiens, UniProt O95238 1-335).
T9 sequence: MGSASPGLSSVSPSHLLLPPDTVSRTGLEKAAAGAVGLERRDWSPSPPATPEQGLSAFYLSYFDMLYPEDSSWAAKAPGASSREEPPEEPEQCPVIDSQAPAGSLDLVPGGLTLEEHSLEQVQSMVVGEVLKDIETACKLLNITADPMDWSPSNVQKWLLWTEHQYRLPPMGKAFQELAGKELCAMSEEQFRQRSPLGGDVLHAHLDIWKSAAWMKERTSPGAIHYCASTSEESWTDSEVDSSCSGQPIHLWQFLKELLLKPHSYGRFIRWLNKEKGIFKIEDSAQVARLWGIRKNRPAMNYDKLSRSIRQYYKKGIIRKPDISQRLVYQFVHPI
To be noted: protein: recombinant; tags: N-terminal GST; dsDNA, one strand shown. The method, boiled down: as §1

The next assay addresses T10, ETV7 (Homo sapiens, UniProt Q9Y603 1-341).
T10 sequence: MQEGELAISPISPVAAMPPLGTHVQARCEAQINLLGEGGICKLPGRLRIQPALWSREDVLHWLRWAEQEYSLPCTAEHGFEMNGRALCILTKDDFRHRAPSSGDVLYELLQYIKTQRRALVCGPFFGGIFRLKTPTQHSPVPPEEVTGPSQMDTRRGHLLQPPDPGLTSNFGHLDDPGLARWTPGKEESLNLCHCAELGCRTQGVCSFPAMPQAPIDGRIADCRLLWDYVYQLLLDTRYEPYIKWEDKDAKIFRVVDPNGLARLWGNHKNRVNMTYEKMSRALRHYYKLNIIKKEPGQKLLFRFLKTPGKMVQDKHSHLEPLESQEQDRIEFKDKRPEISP
To be noted: protein: recombinant; tags: N-terminal GST; dsDNA, one strand shown. In outline: as §1

In another assay the target is T11, ELF5 (Homo sapiens, UniProt Q9UKW6-2 1-255).
T11 sequence: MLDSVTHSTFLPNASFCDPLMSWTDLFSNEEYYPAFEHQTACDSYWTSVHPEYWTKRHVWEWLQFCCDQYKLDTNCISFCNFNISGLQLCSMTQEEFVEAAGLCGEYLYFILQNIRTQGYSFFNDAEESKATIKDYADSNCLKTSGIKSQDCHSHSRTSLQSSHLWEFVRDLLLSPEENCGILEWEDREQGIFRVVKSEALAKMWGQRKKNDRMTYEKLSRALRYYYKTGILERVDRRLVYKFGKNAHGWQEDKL
To be noted: protein: recombinant; tags: N-terminal GST; dsDNA, one strand shown. In outline:
as §1

Another assay has as its target T12, ETV3 (Homo sapiens, UniProt P41162-2 1-143).
T12 sequence: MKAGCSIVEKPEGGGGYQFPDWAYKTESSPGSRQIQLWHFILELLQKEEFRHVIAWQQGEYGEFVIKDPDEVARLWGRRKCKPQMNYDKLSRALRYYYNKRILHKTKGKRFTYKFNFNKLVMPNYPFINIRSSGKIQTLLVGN
The settings on record: protein: recombinant; tags: N-terminal GST; dsDNA, one strand shown. The method, boiled down: as §1

The target in a further assay is ETV6 (Homo sapiens, UniProt P41212 1-452). The settings on record: protein: recombinant; tags: N-terminal GST; dsDNA, one strand shown. The method, boiled down: as §1
Chain of ETV6 (P41212 whole entry): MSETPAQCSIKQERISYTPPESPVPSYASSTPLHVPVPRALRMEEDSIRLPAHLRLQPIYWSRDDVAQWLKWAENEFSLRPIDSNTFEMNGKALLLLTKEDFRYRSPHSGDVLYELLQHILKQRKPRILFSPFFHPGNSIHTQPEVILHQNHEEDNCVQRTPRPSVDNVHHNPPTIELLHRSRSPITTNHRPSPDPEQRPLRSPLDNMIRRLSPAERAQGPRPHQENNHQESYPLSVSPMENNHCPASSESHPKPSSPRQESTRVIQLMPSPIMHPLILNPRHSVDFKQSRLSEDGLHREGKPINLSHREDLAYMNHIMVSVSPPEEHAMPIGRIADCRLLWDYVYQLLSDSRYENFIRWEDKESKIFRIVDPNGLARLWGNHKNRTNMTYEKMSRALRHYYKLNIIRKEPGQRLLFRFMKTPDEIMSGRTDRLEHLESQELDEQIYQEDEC

Chain of ETV5 (P41161 whole entry): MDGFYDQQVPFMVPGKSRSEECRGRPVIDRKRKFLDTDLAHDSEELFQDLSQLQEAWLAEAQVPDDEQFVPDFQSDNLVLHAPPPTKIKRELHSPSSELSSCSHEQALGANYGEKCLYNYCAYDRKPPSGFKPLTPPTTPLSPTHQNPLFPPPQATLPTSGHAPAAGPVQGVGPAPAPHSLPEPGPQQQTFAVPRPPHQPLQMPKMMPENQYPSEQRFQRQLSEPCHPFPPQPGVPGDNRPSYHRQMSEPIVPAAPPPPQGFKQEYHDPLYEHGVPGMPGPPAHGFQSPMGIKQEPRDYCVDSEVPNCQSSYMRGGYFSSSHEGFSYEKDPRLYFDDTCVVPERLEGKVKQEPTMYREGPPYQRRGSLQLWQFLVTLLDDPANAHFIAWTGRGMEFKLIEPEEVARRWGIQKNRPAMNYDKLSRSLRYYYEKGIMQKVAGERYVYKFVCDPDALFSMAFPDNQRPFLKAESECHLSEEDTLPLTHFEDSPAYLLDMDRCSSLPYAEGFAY
Chain of HSF1 (Q00613 whole entry): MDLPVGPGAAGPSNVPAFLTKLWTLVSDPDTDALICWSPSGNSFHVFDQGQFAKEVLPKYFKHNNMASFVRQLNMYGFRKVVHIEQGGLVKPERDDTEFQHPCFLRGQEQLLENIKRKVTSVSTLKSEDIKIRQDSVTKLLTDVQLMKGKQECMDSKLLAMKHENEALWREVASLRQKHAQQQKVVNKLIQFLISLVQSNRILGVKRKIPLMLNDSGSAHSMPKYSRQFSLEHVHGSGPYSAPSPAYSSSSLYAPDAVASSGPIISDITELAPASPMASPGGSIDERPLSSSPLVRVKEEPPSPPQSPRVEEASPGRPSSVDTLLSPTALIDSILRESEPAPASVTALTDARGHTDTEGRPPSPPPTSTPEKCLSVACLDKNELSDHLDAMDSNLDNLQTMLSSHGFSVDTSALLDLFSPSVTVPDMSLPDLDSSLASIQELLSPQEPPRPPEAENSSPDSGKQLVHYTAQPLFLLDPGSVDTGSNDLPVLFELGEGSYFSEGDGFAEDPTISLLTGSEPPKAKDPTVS
Chain of ETV1 (P50549 whole entry): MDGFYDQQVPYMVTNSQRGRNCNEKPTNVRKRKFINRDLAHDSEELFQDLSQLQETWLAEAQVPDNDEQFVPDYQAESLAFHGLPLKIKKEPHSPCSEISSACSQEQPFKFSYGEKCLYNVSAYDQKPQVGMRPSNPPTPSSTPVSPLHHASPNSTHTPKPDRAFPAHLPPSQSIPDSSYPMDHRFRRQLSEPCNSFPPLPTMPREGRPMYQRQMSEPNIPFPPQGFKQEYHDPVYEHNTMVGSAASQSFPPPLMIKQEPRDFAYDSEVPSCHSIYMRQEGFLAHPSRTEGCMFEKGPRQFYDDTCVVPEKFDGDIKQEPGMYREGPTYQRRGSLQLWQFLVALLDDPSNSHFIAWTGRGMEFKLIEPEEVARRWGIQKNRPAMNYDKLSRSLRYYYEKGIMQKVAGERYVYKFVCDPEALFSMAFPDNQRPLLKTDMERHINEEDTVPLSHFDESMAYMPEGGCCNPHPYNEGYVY
Chain of CRX (O43186 whole entry): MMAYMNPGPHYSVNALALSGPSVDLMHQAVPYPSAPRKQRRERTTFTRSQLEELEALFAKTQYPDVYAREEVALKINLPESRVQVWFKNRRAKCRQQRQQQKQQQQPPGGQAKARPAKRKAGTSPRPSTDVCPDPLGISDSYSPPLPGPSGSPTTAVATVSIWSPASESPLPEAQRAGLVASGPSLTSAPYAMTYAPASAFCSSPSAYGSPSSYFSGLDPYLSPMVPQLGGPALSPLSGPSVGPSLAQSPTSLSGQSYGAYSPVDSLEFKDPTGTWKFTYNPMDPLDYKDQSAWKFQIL
Chain of ELF4 (Q99607 whole entry): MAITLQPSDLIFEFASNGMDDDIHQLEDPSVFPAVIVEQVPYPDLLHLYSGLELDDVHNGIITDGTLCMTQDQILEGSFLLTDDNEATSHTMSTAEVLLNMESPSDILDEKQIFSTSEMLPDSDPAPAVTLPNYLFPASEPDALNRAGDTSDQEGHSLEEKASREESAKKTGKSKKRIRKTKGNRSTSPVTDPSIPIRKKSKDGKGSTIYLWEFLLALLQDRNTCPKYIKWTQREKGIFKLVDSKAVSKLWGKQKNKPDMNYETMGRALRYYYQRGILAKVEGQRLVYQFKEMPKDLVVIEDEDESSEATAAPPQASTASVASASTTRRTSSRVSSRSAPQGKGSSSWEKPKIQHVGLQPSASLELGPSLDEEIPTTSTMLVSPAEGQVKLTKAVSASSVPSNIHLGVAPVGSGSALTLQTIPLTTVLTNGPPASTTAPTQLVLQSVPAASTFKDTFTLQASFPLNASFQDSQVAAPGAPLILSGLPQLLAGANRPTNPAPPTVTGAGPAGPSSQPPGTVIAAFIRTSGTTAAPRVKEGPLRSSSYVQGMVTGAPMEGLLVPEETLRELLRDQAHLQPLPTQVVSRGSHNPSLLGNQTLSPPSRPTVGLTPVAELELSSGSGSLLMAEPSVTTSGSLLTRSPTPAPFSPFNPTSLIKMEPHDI

For the sequence ATTGAC, the binding signal in the assay with FEV is 1.18 fold enrichment (6-mer frequency, TF over GST control); in the assay with ETV5, 1.17 fold enrichment (6-mer frequency, TF over GST control); with HSF1, 1.01 fold enrichment (6-mer frequency, TF over GST control); in the assay with SPIC, 1.11 fold enrichment (6-mer frequency, TF over GST control); in the assay with ELF4, 1.15 fold enrichment (6-mer frequency, TF over GST control); with ELK4, 1.34 fold enrichment (6-mer frequency, TF over GST control). The binding signal with ETV2 is 1.38 fold enrichment (6-mer frequency, TF over GST control); in the assay with ELF3, 1.19 fold enrichment (6-mer frequency, TF over GST control); with CRX, 1.11 fold enrichment (6-mer frequency, TF over GST control); with ETV1, 1.1 fold enrichment (6-mer frequency, TF over GST control); in the assay with ERF it was 1.24 fold enrichment (6-mer frequency, TF over GST control); with ETV3L it was 1.26 fold enrichment (6-mer frequency, TF over GST control). The binding signal with ETS2 is 1.36 fold enrichment (6-mer frequency, TF over GST control); with SPDEF it was 1.12 fold enrichment (6-mer frequency, TF over GST control); with ETV7 it was 1.25 fold enrichment (6-mer frequency, TF over GST control); with ELF5 it was 1.19 fold enrichment (6-mer frequency, TF over GST control); with ETV3, 1.21 fold enrichment (6-mer frequency, TF over GST control); in the assay with ETV6 it was 1.23 fold enrichment (6-mer frequency, TF over GST control).

Values taken from paper PMC7862700, “An all-to-all approach to the identification of sequence-specific readers for epigenetic DNA modifications on cytosine”.
